Most compounds without a hit are left out; they make up all but 10% or so of the library.
3T3 cytotox: Cytotoxic Profiling in NIH 3T3 Cell Line of Diverse Libraries Using Quantitative High-Throughput Screening; AID 1345082, 2018; actives 4.3% (n = 94,000); Potency, µM (doses to about 96.7 µM), without a hit: at the top dose activity change, negative = cytotoxicity, most hits filed as inhibitors; NIH 3T3 viability, CellTiter-Glo ATP luminescence, 48-72 h; further: on the % scale 0 is the no-effect control and ±100 the full control effect; nearly all actives have a fitted effect of over 55% in size
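ATP-dependent luminescence (CellTiter-Glo) served as the viability signal for NIH 3T3 cells treated with compound for 48 or 72 hr at 37 °C.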
hNpr1 antagonist: Natriuretic polypeptide receptor (hNpr1) antagonism - Primary qHTS | Atrial natriuretic peptide receptor 1 (Homo sapiens), P16066 | HEK293 hNpr1 GloSensor cGMP, ANP-stimulated luminescence | Potency, µM (series often up to 46.3 µM), for inactives: at the top dose activity change, negative = inhibition, usual class: inhibitors | actives 1.6% (n = 76,000); calls by dose curve; further: on the % scale 0 is the no-effect control and ±100 the full control effect; nearly all actives have a fitted effect of over 60% in size
Target sequence (P16066 whole entry, looked up): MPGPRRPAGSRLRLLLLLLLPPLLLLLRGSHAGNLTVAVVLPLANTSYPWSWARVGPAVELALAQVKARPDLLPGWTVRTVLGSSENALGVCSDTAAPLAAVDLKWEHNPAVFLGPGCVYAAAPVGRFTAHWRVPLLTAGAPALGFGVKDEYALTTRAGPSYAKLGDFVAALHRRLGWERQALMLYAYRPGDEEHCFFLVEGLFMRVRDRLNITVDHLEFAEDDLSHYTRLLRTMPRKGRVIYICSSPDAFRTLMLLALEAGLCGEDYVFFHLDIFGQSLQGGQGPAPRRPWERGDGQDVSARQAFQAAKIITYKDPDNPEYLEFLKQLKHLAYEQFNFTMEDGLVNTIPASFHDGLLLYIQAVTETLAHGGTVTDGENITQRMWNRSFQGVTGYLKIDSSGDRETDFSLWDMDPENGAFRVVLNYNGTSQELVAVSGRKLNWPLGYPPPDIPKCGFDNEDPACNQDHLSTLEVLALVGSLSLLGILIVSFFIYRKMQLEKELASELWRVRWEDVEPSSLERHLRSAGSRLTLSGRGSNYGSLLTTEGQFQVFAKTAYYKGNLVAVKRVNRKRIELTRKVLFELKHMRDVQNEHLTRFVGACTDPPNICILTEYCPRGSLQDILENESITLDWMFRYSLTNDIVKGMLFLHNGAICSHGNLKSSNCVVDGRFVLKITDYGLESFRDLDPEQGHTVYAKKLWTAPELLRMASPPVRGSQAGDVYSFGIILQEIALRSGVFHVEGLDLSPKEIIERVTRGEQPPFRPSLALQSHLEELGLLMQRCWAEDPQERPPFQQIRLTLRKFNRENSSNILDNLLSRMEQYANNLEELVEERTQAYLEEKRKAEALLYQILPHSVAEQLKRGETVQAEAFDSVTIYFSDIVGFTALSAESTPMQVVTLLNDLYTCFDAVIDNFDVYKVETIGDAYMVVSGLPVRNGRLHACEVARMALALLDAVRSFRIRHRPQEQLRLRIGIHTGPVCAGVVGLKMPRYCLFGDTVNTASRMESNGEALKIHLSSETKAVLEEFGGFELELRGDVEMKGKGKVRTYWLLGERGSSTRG
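HEK293 cells stably expressing human Npr1 and cGMP GloSensor pGS-40F, loaded 2 h with 2% GloSensor reagent, given compound 30 min at room temperature. Luminescence read before and 20 min after 0.1 nM hNppA.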
GPT2 inh: Primary qHTS assay for inhibitors of Glutamate pyruvate transaminase 2 (GPT2). Alanine aminotransferase 2 (Homo sapiens), Q8TD30. Recombinant GPT2, coupled pyruvate oxidase/HRP Amplex Red fluorescence. Potency, µM (titrated, usually from 57.7 µM), inactives show at the top dose activity change, negative = inhibition, actives largely listed as inhibitors. actives 0.25% (n = 100,000). AID 1671188, 2021; further: on the % scale 0 is the no-effect control and ±100 the full control effect; nearly all actives have a fitted effect of over 60% in size
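Inhibition is scored from Amplex Red fluorescence generated when pyruvate oxidase and HRP act on pyruvate released by GPT2. Reactions contain 10ng/uL enzyme, 250uM a-KG and 2mM L-alanine and run 30 min at room temperature.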
FLuc inh: Firefly luciferase inhibition profiling of diverse chemical library using quantitative high-throughput screening; purified P. pyralis luciferase, luminescence, biochemical; Luciferin 4-monooxygenase (Photinus pyralis), P08659; AID 1347043, 2019; actives 2.5% (n = 76,000); Potency, µM (series often up to 115 µM), actives largely listed as inhibitors; further: on the % scale 0 is the no-effect control and ±100 the full control effect; nearly all actives have a fitted effect of over 65% in size
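Inhibitors were tested against purified firefly luciferase in a biochemical, low-substrate format (both substrates at 10uM) and luminescence measured with a CCD imager.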
HEK293 tox: Cytotoxic Profiling in HEK 293 Cell Line of Diverse Libraries Using Quantitative High-Throughput Screening. actives 6.6% (n = 94,000). Potency, µM (series often up to 115 µM), for inactives: at the highest dose activity change, negative = cytotoxicity, actives largely listed as inhibitors. HEK 293 viability, ATP luminescence (CellTiter-Glo), 48-72 h; further: on the % scale 0 is the no-effect control and ±100 the full control effect; nearly all actives have a fitted effect of over 60% in size
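ATP-coupled CellTiter-Glo luminescence served as viability read-out, recorded 10 min after reagent addition at room temperature. HEK 293 cells, 250 cells/well, had been incubated with pintool-transferred compound for 48 or 72 hr at 37 degree Celsius.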
NPR1 antag cnf: Natriuretic polypeptide receptor (hNpr1) antagonism - Confirmation | AID 1347044, 2019 | shares compounds with hNpr1 antagonist | actives 76% (n = 1,400) | HEK293 hNpr1 cGMP GloSensor luminescence, ANP-stimulated | Potency, µM (titrated, usually from 57.6 µM), without a hit: at the highest dose activity change, negative = inhibition, most hits filed as inhibitors; calls by dose curve; further: nearly all actives have a fitted effect of over 70% in size
NPR2 antag: Natriuretic polypeptide receptor (hNpr2) antagonism - Subtype selectivity assay; Potency, µM (titrated, usually from 57.6 µM), without a hit: at the top dose activity change, negative = inhibition, actives largely listed as inhibitors; shares compounds with hNpr1 antagonist; actives 67% (n = 1,400); HEK293 hNpr2 GloSensor cGMP luminescence, CNP-stimulated; calls by dose curve; further: nearly all actives have a fitted effect of over 70% in size
FLuc counter: Natriuretic polypeptide receptor (hNpr1) antagonism - Confirmation firefly luciferase (FLuc) inhibition counterscreen. AID 1347047, 2019. actives 0.7% (n = 1,400). Potency, µM (top dose mostly 57.6 µM), for inactives: at the top dose activity change, negative = inhibition, hits mostly inhibitors. purified FLuc enzyme, luminescence, Km substrate. shares compounds with hNpr1 antagonist; further: 0% is about no effect
GloSensor ctrl: Natriuretic polypeptide receptor (hNpr1) antagonism - Counterscreen GloSensor control cell line | actives 69% (n = 1,400) | HEK293 GloSensor cGMP, SNP-stimulated, luminescence | shares compounds with hNpr1 antagonist | Potency, µM (highest dose often 57.6 µM), for inactives: at the top dose activity change, negative = inhibition, most hits filed as inhibitors; calls by dose curve; further: on the % scale 0 is the no-effect control and ±100 the full control effect; nearly all actives have a fitted effect of over 70% in size
The depositor's hits bear a star; i = inactive; u = inconclusive; x = no result given; [ ] = remark or other dose. Unless noted, the call rests on the fitted dose curve; in most records, active means well fitted curve in the direction sought with a large enough effect; inconclusive means small, poorly fitted or top-dose-only effect, or another doubt; inactive means no such curve, though single readings can be large; an effect the other way counts as inactive or inconclusive. Potency means the concentration at half of the fitted maximal effect.

SMILES | 3T3 cytotox | hNpr1 antagonist | GPT2 inh | FLuc inh | HEK293 tox | NPR1 antag cnf | NPR2 antag | FLuc counter | GloSensor ctrl
CC(=O)N1CCC(N2CCC(Cc3ccc(CCC(=O)N(C)C)cc3)CC2)CC1 | -21% | x | -77% | x | -23% | x | x | x | x
COc1ccc(C2Cn3nnc(C(=O)NC4CCCCCCC4)c3CO2)cc1 (centres undefined) | u | u | -8% | i | u | u | u | -1% | 19µM*
COc1ccc(-c2c(C(=O)Nc3ccc(C)cc3)nc3sccn23)cc1 | -8% | x | -4% | x | u | x | x | x | x
COc1ccc(C2(C(=O)N3CCC(Cc4nc(-c5ccc(F)cc5)no4)CC3)CC2)cc1 | u | 5.6µM* | i | i | u | 4.8µM* | 6.1µM* | 0% | 6.1µM*
O=C(c1ccc2[nH]ccc2c1)N1CCC2(CC1)N=C(c1ccc(Br)cc1)NO2 | u | 11µM* | i | i | u | 24µM* | 14µM* | -10% | 11µM*
O=C(Nc1ccc(Cl)cc1)c1nc2c(o1)CCN(Cc1ccc3c(c1)CCO3)CC2 | u | 5µM* | u | i | u | 6.3µM* | 11µM* | 2%[86.2 µM] | 8.9µM*
O=C(Cc1ccccc1F)N1CC(Oc2ccc(-c3noc(-c4cccnc4)n3)cc2)C1 | -2% | -29% | -12% | i | -43% | 22µM* | 22µM* | -14% | 22µM*
Cc1cc(=O)n(CC(=O)Nc2ccc(C)c(C)c2)c(N2CCC(C)CC2)n1 | u | -30% | i | i | u | x | x | x | x
O=C1[C@@H]2C[C@@H](CN2Cc2ccc(C(F)(F)F)cc2)Oc2ccccc2N1Cc1cccnc1 | u | -28% | 4% | i | 35µM* | u | -18% | -9% | -1%
COc1cccc(-c2cc(C3CCN(C(=O)c4ccc(Br)cc4)CC3)[nH]n2)c1 | u | u | 5% | i | u | 27µM* | u | 3% | u
O=C(NC1CCOCC1)c1ccc2c(c1)OCCN(c1cccc(OC(F)(F)F)c1)C2 | u | u | -11%[88.5 µM] | i | 32µM* | 40µM* | u | 4%[86.2 µM] | 44µM*
Cc1oc(C(O)c2ccccc2F)nc1C(=O)Nc1ccccc1C(N)=O (centres undefined) | u | 25µM* | -8%[88.5 µM] | i | u | 31µM* | 35µM* | 3%[86.2 µM] | 35µM*
O=C(c1cccc2[nH]ccc12)N1CCCN(c2cc(-c3ccc(Cl)cc3)[nH]n2)CC1 | u | 10µM* | u | i | u | 15µM* | 19µM* | u | 14µM*
Cc1occc1C(=O)N1CC(F)(F)C[C@H]1c1nc(C2CC2)no1 | 3% | -6% | -20% | u | u | x | x | x | x
O=C(NCc1cccnc1)c1cnc2n[nH]c(-c3ccccc3)c2n1 | x | x | x | x | x | 25µM* | 13µM* | 0%[86.2 µM] | 10%[86.2 µM]
COc1ccc(-c2noc(CC3CCN(C(=O)c4ccc(OC)cc4OC)CC3)n2)cc1 | u | 2.8µM* | 2% | i | u | 3.1µM* | 4.8µM* | -2% | 3.1µM*
COc1cccc(C(=O)N2CCC(C(=O)N3CCC(c4nc5ncccc5[nH]4)C3)CC2)c1 (centres undefined) | -27% | x | i | x | -17% | x | x | x | x
CN(CCO)C[C@@H]1CN(C(=O)c2ccc3c(c2)CCC3)C[C@@H]1CO | 4% | 4% | 2% | i | -12% | x | x | x | x
CCc1cnc(C)nc1N1CCOC(c2ccc(Cl)cc2)C1 (centres undefined) | u | 10µM* | u | i | 11µM* | 14µM* | 15µM* | 0% | 12µM*
O=C1CCN(C(=O)C2CCCCC2)CCCC(c2nc(-c3ccccc3)no2)CCN1 (centres undefined) | -30% | -1% | 3% | i | u | x | x | x | x
CNC(=O)c1ccc2nc(-c3cccnc3)oc2c1 | u | x | -7%[88.5 µM] | x | -7%[172 µM] | x | x | x | x
COc1ccc(CNC(=O)c2cc3n(n2)CC(c2ccc(Cl)cc2)OC3)cc1 (centres undefined) | u | 22µM* | i | i | 32µM* | 27µM* | 22µM* | -6% | 22µM*
Cn1ncc2c(-c3ccc([S+](C)(=O)[O-])cc3)cc(C(=O)NCc3ccc(F)cc3)nc21 | u | x | 1% | x | u | x | x | x | x
Cc1cc(CNC(=O)c2ccc3c(c2)n(CC2CC2)c(=O)n3C2CCCCC2)on1 | u | 5.6µM* | -5% | i | -22% | 14µM* | 4.8µM* | -2% | -6%
Cc1nnn2c(C(=O)N(C)C)cccc12 | -1%[174 µM] | 29%[70.6 µM] | 1%[88.5 µM] | i | 4%[230 µM] | x | x | x | x
Cc1cccc(OCC(=O)N2CCCC(n3cc(-c4nc(C5CC5)no4)nn3)C2)c1 (centres undefined) | 0% | 2% | -5% | i | -26% | x | x | x | x
CC(=O)N1CC(N2C(=O)c3c(c(C)nn3-c3ccccc3)C2C(C)C)C1 (centres undefined) | -25% | x | x | x | -7% | x | x | x | x
